Inconclusive results are not listed. Where a structure was tested more than once in an assay, its records may differ in their call. Activity calls are given as the source filed them. Rule for the calls, unless noted: active = hit-call score of the fitted dose curve at least 0.9, where 1 is the maximum; inconclusive = response in the unintended direction; inactive = score below 0.9.
What was measured:
[1] = CCTE_Deisenroth_5AR_NBTE_donor: CCTE's 5alpha-reductase NanoBRET Target Engagement Assay […], Deisenroth Lab (AID 2284319; active = hit-call score of the fitted dose curve at least 0.9, where 1 is the maximum; inactive = score below 0.9); conditions: actives raise or lower the signal
In short: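 In this secondary endpoint, donor luminescence from SRD5A2-NanoLuc in transfected HEK293T flags artifacts. Test chemical (10 nM - 29.9 uM) is present five hours, tracer the last two; mock-tracer wells run plate-matched; data fitted bidirectionally against DMSO.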

[2] = tested on: SRD5A2 (gene 6716); experiment: CCTE_Deisenroth_5AR_NBTE_ratio: CCTE's 5alpha-reductase NanoBRET Target Engagement Assay - Ratio, Deisenroth Lab (AID 2284322; active = hit-call score of the fitted dose curve at least 0.9, where 1 is the maximum; inactive = score below 0.9); conditions: actives raise or lower the signal
In short: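 SRD5A2-NanoLuc HEK293T; cmpd 10 nM-29.9 uM, 3 h preinc + testosterone tracer 2 h; NanoBRET ratio 650/460; bidirectional fit vs DMSO.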

[3] = biological target: human Phosphoinositide 3-kinase alpha (PI3Ka), PIK3CA (gene 5290) (UniProt P42336); experiment: NVS_ENZ_hPI3Ka: NovaScreen (NVS) Enzymatic Assay for human Phosphoinositide 3-kinase alpha (PI3Ka) (AID 2283196)
human Phosphoinositide 3-kinase alpha (PI3Ka), PIK3CA (gene 5290), sequence (P42336 whole entry, looked up): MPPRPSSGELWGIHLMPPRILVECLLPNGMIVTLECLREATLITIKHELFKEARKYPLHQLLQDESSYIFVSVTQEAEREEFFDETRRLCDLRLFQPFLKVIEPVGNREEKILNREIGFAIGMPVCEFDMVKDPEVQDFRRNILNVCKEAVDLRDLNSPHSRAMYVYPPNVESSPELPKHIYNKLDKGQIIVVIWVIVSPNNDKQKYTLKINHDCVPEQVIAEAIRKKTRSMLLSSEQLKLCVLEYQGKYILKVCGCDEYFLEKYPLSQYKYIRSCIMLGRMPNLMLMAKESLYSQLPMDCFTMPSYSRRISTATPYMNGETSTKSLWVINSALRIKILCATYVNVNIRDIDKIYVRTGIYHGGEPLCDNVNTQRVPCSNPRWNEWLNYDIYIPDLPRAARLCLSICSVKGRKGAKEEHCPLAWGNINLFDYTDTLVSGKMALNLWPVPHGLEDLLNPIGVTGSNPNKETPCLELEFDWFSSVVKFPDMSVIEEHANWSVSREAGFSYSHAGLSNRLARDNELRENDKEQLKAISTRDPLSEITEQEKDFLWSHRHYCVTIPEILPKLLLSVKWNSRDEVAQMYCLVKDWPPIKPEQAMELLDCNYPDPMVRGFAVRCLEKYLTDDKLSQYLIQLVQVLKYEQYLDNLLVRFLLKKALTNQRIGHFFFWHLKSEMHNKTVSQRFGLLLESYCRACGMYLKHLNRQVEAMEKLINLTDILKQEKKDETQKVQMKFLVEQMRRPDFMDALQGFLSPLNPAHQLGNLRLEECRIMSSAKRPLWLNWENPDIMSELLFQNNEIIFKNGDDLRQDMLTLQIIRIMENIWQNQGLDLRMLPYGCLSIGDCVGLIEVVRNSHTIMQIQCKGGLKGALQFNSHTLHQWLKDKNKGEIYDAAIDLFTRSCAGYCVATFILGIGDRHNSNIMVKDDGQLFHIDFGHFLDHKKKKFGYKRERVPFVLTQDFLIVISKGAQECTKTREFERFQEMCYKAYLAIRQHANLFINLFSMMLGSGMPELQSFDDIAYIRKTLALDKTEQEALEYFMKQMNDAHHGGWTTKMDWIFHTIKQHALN
In short: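 Duplicate single-point screen (25 uM), then singleton dose-response (max 50 uM) for compounds meeting the threshold. Cell-free kinase reaction, 1 h; fluorescent mobility-shift readout.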

[4] = biological target: Estrogen receptor (Homo sapiens) (UniProt P03372); experiment: OT_ER_ERaERa_1440: Odyssey Thera (OT) 24-hour HEK293T Protein-Complementation Assay for Estrogen Receptor-alpha/-alpha Homodimer (AID 2283349);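 note: hits raise fluorescence above DMSO for agonists and antagonists alike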
In short: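 Cells (HEK293T) carrying the fragment-tagged ERα LBD (aa 310-547) pair are treated with chemical for 24 hours. Nuclear and/or cytoplasmic fluorescence is then quantified on a laser scanning cytometer. Activity is scored as signal gain against DMSO.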

[5] = biological target: Estrogen receptor (Homo sapiens) (UniProt P03372); experiment: OT_ER_ERaERa_0480: Odyssey Thera (OT) 8-hour HEK293T Protein-Complementation Assay for Estrogen Receptor-alpha/-alpha Homodimer (AID 2283351);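 note: rise in fluorescence from reassembled reporter fragments on ERα LBD homodimer in nucleus or whole cell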
In short: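 Read-out: fluorescence intensity rise relative to DMSO, nuclear for agonists, nuclear plus cytoplasmic for antagonists. Construct is the ERα LBD (aa 310-547) homodimer fragment-complementation pair, stably expressed in HEK293T; exposure 8 h.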

[6] = biological target: Androgen Receptor/SRC-1 Co-activator, AR (gene 367) (UniProt P10275); experiment: OT_AR_ARSRC1_0960: Odyssey Thera (OT) 16-hour HEK293T Protein-Complementation Assay for Androgen Receptor/SRC-1 Co-activator (AID 2283353);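 note: actives raise the signal above DMSO so potency reflects increased AR and SRC-1 complex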
Androgen Receptor/SRC-1 Co-activator, AR (gene 367), sequence (P10275 whole entry, looked up, the tested form may be a part): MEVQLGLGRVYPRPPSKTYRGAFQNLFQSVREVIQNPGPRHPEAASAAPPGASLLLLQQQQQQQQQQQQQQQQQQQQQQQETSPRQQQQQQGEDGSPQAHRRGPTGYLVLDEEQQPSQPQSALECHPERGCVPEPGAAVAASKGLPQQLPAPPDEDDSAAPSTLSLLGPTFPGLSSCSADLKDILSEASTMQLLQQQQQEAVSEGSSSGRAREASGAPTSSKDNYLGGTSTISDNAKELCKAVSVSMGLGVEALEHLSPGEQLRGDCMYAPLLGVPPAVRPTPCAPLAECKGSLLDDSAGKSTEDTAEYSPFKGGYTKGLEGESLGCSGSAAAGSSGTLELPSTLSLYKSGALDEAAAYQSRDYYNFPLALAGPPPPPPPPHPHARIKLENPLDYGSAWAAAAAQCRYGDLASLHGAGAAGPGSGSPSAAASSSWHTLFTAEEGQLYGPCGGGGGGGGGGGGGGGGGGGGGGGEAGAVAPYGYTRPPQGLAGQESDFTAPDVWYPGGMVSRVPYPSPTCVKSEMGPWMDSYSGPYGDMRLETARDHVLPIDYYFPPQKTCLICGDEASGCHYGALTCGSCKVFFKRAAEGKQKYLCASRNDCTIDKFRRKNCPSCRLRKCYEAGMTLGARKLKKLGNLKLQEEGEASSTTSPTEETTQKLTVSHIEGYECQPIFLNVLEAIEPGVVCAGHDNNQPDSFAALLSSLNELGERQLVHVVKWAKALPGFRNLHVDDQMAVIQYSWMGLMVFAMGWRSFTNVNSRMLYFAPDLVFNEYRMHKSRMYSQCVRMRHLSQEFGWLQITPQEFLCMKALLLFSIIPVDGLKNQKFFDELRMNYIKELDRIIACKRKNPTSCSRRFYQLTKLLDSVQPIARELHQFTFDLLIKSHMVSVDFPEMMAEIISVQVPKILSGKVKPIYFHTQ
In short: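 Readout: 488 nm nuclear-to-cytoplasmic fluorescence ratio from imaging of at least 400 cells per image, 16 h post-dose. Reporter is Venus YFP complementation between AR and SRC-1 fusions, stably expressed in HEK293T; activity scored upward relative to DMSO.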

[7] = biological target: Estrogen receptor (Homo sapiens) + Estrogen receptor beta (Homo sapiens) (UniProt P03372+Q92731); experiment: OT_ER_ERaERb_1440: Odyssey Thera (OT) 24-hour HEK293T Protein-Complementation Assay for Estrogen Receptor-alpha/-beta Homodimer (AID 2283356);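 note: heteromer of ER alpha and ER beta binding domains; hits raise reporter fluorescence and both agonists and antagonists give an increase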
In short: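 HEK293T cells stably expressing a PCA pair of ERα LBD (aa 310-547) and ERβ LBD (aa 263-489) were dosed for 24 h. Fluorescence intensity increase versus DMSO vehicle was fitted as gain-of-signal.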

[8] = biological target: Estrogen receptor (Homo sapiens) (UniProt P03372); experiment: OT_ERa_GFPERaERE_0480: Odyssey Thera (OT) 8-hour HeLa Transcription Induction Assay for Estrogen Receptor (AID 2283381; active = hit-call score of the fitted dose curve at least 0.9, where 1 is the maximum; inactive = score below 0.9)
In short: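 GFP-ERE reporter, HeLa, 8 h exposure. Readout: fluorescence microscopy, high-content image analysis. Fit direction positive vs DMSO negative control.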

[9] = biological target: Estrogen receptor (Homo sapiens) (UniProt P03372); experiment: OT_ERa_GFPERaERE_0120: Odyssey Thera (OT) 2-hour HeLa Transcription Induction Assay for Estrogen Receptor (AID 2283382)
In short: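 Fluorescence microscopy read-out: inducible fluorescent protein reporter in HeLa cells, imaged 2 h post-dose. Signal increase over DMSO negative control fitted as single primary endpoint via high content image analysis.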

[10] = biological target: Nucleoli Translocation, AR (gene 367) (UniProt P10275); experiment: UPITT_HCI_U2OS_AR_TIF2_Nucleoli_Antagonist: University of Pittsburgh U2OS Androgen Receptor-Transcriptional Intermediary Factor 2 (AR-TIF2) Antagonism High Content Imaging Assay for Nucleoli Translocation (AID 2283997)
Nucleoli Translocation, AR (gene 367), sequence (P10275 whole entry, looked up, the tested form may be a part): as above
In short: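 Compounds are added at 20 uM final concentration in 0.2% DMSO to U2OS cells carrying AR-RFP and TIF2-GFP fusions. Nucleolar AR-RFP fluorescence is then quantified by automated imaging. Antagonism is fitted positively against DHT baseline.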

[11] = biological target: human Matrix Metalloproteinase-9 (MMP9), MMP9 (gene 4318) (UniProt P14780); experiment: NVS_ENZ_hMMP9: NovaScreen (NVS) Enzymatic Assay for human Matrix Metalloproteinase-9 (MMP9) (AID 2283190);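 note: cell-free recombinant MMP9 protease activity read by fluorescent substrate signal; active means inhibition seen as loss of fluorescence signal versus DMSO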
In short: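 Screening concentration 25 uM, duplicate wells, then dose series for confirmation. Cell-free enzymatic reaction measured by fluorescence intensity 1 h post-dosing; decreased signal versus DMSO taken as activity.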

[12] = biological target: human Phosphatase and Tensin Homolog (PTEN), PTEN (gene 5728) (UniProt P60484); experiment: NVS_ENZ_hPTEN: NovaScreen (NVS) Enzymatic Assay for human Phosphatase and Tensin Homolog (PTEN) (AID 2283203)
In short: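 Loss of fluorescent product signal after mobility-shift separation reports PTEN activity, recombinant human enzyme, 1 h after compound addition. Single 25 uM duplicate screen, then concentration-response on actives; DMSO baseline.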

[13] = biological target: rat Peripheral-type Benzodiazepine Receptor (PBR), Tspo (gene 24230) (UniProt P16257); experiment: NVS_MP_rPBR: NovaScreen (NVS) Membrane Protein Assay for rat Peripheral-type Benzodiazepine Receptor (PBR) (AID 2283335)
rat Peripheral-type Benzodiazepine Receptor (PBR), Tspo (gene 24230), sequence (P16257 whole entry, looked up): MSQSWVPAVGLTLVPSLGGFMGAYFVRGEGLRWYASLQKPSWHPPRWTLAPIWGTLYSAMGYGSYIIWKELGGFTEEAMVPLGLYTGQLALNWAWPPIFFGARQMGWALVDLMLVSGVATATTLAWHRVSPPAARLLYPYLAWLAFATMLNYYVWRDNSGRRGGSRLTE
In short: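 Single-concentration duplicate screening at 25 uM preceded concentration-series retesting of actives. Binding of a specific radioligand to rat kidney membrane PBR was read by filtration radiodetection after 1 h, with plate-wise positive and negative controls.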

[14] = biological target: Peroxisome proliferator-activated receptor gamma (Homo sapiens) (UniProt P37231); experiment: NVS_NR_hPPARg: NovaScreen (NVS) Nuclear Receptor Binding Assay for human Peroxisome Proliferator-activated Receptor gamma (PPARg) (AID 2283370)
Peroxisome proliferator-activated receptor gamma (Homo sapiens), sequence (P37231 whole entry, looked up): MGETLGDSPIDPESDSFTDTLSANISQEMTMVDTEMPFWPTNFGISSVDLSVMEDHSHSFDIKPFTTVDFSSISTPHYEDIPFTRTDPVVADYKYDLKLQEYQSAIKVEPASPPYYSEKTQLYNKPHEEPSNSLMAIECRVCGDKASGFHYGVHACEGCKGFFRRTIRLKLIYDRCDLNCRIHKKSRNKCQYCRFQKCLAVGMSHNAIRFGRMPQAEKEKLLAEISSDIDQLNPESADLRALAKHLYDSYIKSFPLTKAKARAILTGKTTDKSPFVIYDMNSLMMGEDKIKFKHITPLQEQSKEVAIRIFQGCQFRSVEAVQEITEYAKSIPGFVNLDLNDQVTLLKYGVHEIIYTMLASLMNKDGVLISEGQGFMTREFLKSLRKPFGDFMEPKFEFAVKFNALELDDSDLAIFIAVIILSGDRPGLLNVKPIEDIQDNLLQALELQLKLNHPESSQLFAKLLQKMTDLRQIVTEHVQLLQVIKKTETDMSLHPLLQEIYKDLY
In short: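 Cell-free binding to extracted PPARg protein, read by fluorescence polarization 2 h after dosing; loss of signal relative to DMSO baseline marks displacement. Primary screen in duplicate at 25 uM, actives retested in concentration series.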

[15] = biological target: Estrogen receptor (Homo sapiens) (UniProt P03372); experiment: NVS_NR_hER: NovaScreen (NVS) Nuclear Receptor Binding Assay for human Estrogen Receptor (ER) (AID 2283348)
In short: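 MCF7-derived receptor extract, radiolabelled ligand, competitive displacement. Read: scintillation counts at 18 h. DMSO = negative control/baseline. Primary 25 uM duplicate; follow-up concentration–response.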

[16] = biological target: Peroxisome proliferator-activated receptor gamma (Homo sapiens) (UniProt P37231); experiment: OT_PPARg_PPARgSRC1_0480: Odyssey Thera (OT) 8-hour Protein-Complementation Assay for Peroxisome Proliferator-activated Receptor Gamma / SRC-1 Co-activator (AID 2283387);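 note: nuclear to cytoplasmic split Venus YFP fluorescence ratio reporting PPARg SRC-1 interaction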
In short: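 Split-YFP (IFP1/IFP2) PPARg/SRC-1 reporter, HEK293T, 37 °C, 5% CO2; 8 h compound; formaldehyde fix + Draq5; high-content imaging, N/C ratio, ≥350 cells/image, positive direction vs DMSO.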

[17] = biological target: human Phosphodiesterase 10 (PDE10), PDE10A (gene 10846) (UniProt Q9Y233); experiment: NVS_ENZ_hPDE10: NovaScreen (NVS) Enzymatic Assay for human Phosphodiesterase 10 (PDE10) (AID 2283195)
human Phosphodiesterase 10 (PDE10), PDE10A (gene 10846), sequence (Q9Y233 whole entry, looked up): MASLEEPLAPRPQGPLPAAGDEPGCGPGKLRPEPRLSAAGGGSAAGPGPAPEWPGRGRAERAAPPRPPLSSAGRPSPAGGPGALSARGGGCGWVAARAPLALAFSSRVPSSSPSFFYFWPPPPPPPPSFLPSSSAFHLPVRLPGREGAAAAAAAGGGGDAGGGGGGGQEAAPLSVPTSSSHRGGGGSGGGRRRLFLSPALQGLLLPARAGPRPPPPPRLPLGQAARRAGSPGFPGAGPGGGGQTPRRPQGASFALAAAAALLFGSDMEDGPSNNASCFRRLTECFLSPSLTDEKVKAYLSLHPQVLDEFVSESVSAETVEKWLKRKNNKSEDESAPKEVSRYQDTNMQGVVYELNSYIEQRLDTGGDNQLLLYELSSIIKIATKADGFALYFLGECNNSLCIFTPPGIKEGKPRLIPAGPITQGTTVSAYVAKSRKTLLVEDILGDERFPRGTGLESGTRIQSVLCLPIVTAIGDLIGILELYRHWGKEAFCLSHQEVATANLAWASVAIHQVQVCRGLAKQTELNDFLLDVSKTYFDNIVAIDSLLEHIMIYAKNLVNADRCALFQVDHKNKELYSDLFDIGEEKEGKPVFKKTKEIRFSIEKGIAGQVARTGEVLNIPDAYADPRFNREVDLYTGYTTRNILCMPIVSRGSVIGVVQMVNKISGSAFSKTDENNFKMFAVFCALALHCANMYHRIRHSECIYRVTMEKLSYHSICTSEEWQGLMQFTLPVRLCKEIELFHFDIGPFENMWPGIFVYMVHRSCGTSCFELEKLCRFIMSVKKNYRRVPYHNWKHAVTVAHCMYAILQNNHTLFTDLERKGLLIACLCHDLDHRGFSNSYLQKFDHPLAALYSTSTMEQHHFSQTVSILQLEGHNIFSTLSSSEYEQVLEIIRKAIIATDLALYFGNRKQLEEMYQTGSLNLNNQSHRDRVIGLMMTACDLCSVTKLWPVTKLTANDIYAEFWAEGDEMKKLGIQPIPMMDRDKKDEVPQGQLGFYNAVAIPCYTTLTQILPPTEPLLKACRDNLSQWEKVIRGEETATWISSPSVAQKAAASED
In short: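 Biochemical single-readout PDE10A assay, cell-free, extracted protein. Compounds first screened at 25 uM in duplicate, hits then titrated to 50 uM max. Activity measured after 1 h; loss-of-signal fitted against DMSO negative control.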

[18] = biological target: Nuclear receptor subfamily 1 group I member 2 (Homo sapiens) (UniProt O75469); experiment: NVS_NR_hPXR: NovaScreen (NVS) Nuclear Receptor Binding Assay for human Pregnane X Receptor (PXR) (AID 2283365);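 note: a drop in FRET signal versus DMSO baseline means the compound binds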
Nuclear receptor subfamily 1 group I member 2 (Homo sapiens), sequence (O75469 whole entry, looked up): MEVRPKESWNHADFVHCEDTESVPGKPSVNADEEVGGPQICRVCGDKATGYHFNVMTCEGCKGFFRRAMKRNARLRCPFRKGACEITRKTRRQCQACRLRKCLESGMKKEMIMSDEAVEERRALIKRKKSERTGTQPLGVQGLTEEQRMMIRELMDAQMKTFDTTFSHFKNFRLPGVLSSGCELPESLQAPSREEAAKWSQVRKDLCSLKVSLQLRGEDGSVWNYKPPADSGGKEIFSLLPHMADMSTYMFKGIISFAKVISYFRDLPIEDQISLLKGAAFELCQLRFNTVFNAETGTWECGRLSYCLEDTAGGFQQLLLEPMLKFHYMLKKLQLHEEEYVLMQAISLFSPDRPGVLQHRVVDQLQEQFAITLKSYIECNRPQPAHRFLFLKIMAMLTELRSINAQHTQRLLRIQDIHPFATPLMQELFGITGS
In short: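 Cell-free binding assay with extracted human PXR protein, read by TR-FRET 2 h after dosing; loss of signal relative to DMSO baseline indicates binding. Primary screen at 25 uM in duplicate, actives retested in concentration series.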

[19] = CEETOX_H295R_MTT_cell_viability: Viability Assessment in the CeeTox HT-H295R MTT Assay (AID 2283718; active = hit-call score of the fitted dose curve at least 0.9, where 1 is the maximum; inactive = score below 0.9;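 for AC50: curve fitted both ways so AC50 may mark viability loss or gain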)
In short: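 Human H295R adrenal cells, prestimulated 48 h with 10 uM forskolin, were exposed 48 h to chemicals in 0.1% DMSO. Viability was measured in the same wells by MTT (0.5 mg/ml, 4 h, 37 C), absorbance 570/650 nm, as percent of controls.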

[20] = biological target: Oxysterols receptor LXR-alpha (Homo sapiens) (UniProt Q13133); experiment: ATG_LXRa_TRANS: Attagene TRANS-FACTORIAL HepG2 Assay for human Liver X Receptor alpha (LXRa) (AID 2282980); conditions: HepG2 Attagene TRANS reporter, LXRa transactivation
In short: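 HepG2 cells were transiently transfected with multiplexed reporter units driven by chimeric LXRa–GAL4 fusion proteins, then dosed for 24 h. Reporter mRNA was quantified by RT-PCR, fluorescent labelling and capillary electrophoresis; gain of signal fitted against DMSO baseline.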

Oc1cc(Cl)ccc1Cl
outcome [1]: inactive
outcome [2]: inactive

Nc1ccc(-c2ccc(N)c(N)c2)cc1N
outcome [3]: inactive

O=CNC(N1CCN(C(NC=O)C(Cl)(Cl)Cl)CC1)C(Cl)(Cl)Cl (stereo not drawn)
outcome [4]: inactive
outcome [5]: inactive
outcome [6]: inactive
outcome [7]: inactive
outcome [8]: inactive
outcome [9]: inactive
outcome [10]: inactive

COC(C)(C)CCC[C@H](C)C/C=C/C(C)=C/C(=O)OC(C)C
outcome [3]: inactive

N#Cc1cccc(C#N)c1
AC50 [11]: 7.24 µM (active)

Clc1ccc(-c2ccccc2)cc1
outcome [12]: inactive

SCc1ccco1
AC50 [12]: 25 µM (active)

CCc1cccc(C)c1N(C(=O)CCl)[C@@H](C)COC
AC50 [13]: 4.35 µM (active)
outcome [14]: inactive

O=S(=O)(c1ccccc1)c1ccccc1
AC50 [13]: 8.45 µM (active)

O=C(O)c1cc[c]([Hg][Cl])cc1
outcome [15]: inactive

O=[N+]([O-])c1cc(C(F)(F)F)c(Cl)c([N+](=O)[O-])c1Cl
outcome [15]: inactive

O=P(O)(Oc1ccccc1)Oc1ccccc1
outcome [4]: inactive
outcome [5]: inactive
outcome [7]: inactive
outcome [8]: inactive
outcome [9]: inactive
outcome [1]: inactive
outcome [2]: inactive

Nc1cc(Cl)cc(Cl)c1
outcome [16]: inactive

CCCOC(=O)c1ccccc1C(=O)OCCC
outcome [13]: inactive

O=C(CCl)c1ccccc1
outcome [16]: inactive

CCC[N+](=O)[O-]
AC50 [11]: 6.06 µM (active)

O=[N+]([O-])c1ccc(Cl)cc1
outcome [17]: inactive

CCOP(=O)(OCC)OCC
AC50 [11]: 5.9 µM (active)
outcome [16]: inactive

Cc1ccccc1CCl
outcome [3]: inactive

CC(C)(c1cc(Cl)c(O)c(Cl)c1)c1cc(Cl)c(O)c(Cl)c1
AC50 [3]: 3.45 µM (active)
AC50 [18]: 5.12 µM (active)
AC50 [14]: 1.54 µM (active)
outcome [14]: inactive

CC(C)C(=O)Cl
outcome [17]: inactive

C[C@]12CC[C@H](O)C[C@H]1CC[C@@H]1[C@@H]2C[C@@H](O)[C@]2(C)[C@@H](C3=CC(=O)OC3)CC[C@]12O
AC50 [19]: 2.57 µM (active)

Cc1ccc(C)c2ccccc12
outcome [6]: inactive
outcome [18]: inactive
outcome [10]: inactive

C=COCCCl
outcome [20]: inactive
outcome [10]: inactive

ClCC(Cl)Cl
outcome [3]: inactive

c1ccc2c(c1)CCCC2
outcome [4]: inactive
outcome [5]: inactive
outcome [6]: inactive
outcome [7]: inactive
outcome [8]: inactive
outcome [9]: inactive
outcome [10]: inactive

C=CC(=O)OC
outcome [17]: inactive

CC(C)[C@@H](C(=O)O[C@@H](C#N)c1cccc(Oc2ccccc2)c1)c1ccc(Cl)cc1
outcome [18]: inactive
outcome [14]: inactive
outcome [19]: inactive

Oc1ccc(C2(c3ccc(O)cc3)c3ccccc3-c3ccccc32)cc1
AC50 [15]: 0.644 µM (active)

Oc1ccc(Cl)cc1
outcome [18]: inactive
outcome [16]: inactive

Nc1ccc(Cl)c(Cl)c1
outcome [19]: inactive

CC(C)CCCCCCCOC(=O)c1ccccc1C(=O)OCCCCCCCC(C)C
AC50 [11]: 10.9 µM (active)

CCOC(=O)NC(=S)Nc1ccccc1NC(=S)NC(=O)OCC
AC50 [18]: 6.55 µM (active)

Reference: PubChem BioAssay (EPA / NIEHS)
